From PubChem
HP1b chromo inh = blocks HP1-beta chromodomain binding to methylated histone tails. P83916. AlphaScreen HP1-beta / biotin-H3K9me3 peptide binding. Potency, µM (highest dose often 114 µM), inactives show top-dose activity change, negative = inhibition, usual class: inhibitors. hit rate 0.56% among 390,000. AID 540317; note: nearly all actives have a fitted effect of over 70% in size
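AlphaScreen: HP1-beta (50 nM) preformed 30 min with biotin-H3(1-18)K9me3 peptide (50 nM) in PBS pH 7.4, 0.01% Tween-20. Compound added for 30 min at RT, then streptavidin donor/nickel chelate acceptor beads (10 ug/mL) for 30 min.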
G9a block = inhibitors of human histone lysine methyltransferase G9a | G9a H3K9 monomethylation, AlphaScreen, 2 h | Potency, µM (highest dose often 102 µM), without a hit: at the highest dose activity, negative = inhibition, hits mostly inhibitors | hit rate 8.8% among 350,000 | AID 504332; note: % is set by controls: 0 for no effect and ±100 for the full control effect; nearly all actives have a fitted effect of over 75% in size
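Compounds were preincubated with 20 nM G9a for 15 min, after which biotinylated H3K9 peptide (500 nM) and SAM (20 uM) started a 2 h room-temperature reaction. Monomethylated product was quantified by antibody-based AlphaScreen chemiluminescence.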
BAZ2B inh = inhibitors of human BAZ2B bromodomain; hit rate 4.4% among 360,000; AlphaScreen BAZ2B-H3K14Ac peptide displacement; Q9UIF8; Potency, µM (highest dose often 114 µM), inactives show at the highest dose activity change, negative = inhibition, most hits filed as inhibitors; AID 504333; note: % is set by controls: 0 for no effect and ±100 for the full control effect; nearly all actives have a fitted effect of over 60% in size
Target sequence (Q9UIF8 whole entry, looked up): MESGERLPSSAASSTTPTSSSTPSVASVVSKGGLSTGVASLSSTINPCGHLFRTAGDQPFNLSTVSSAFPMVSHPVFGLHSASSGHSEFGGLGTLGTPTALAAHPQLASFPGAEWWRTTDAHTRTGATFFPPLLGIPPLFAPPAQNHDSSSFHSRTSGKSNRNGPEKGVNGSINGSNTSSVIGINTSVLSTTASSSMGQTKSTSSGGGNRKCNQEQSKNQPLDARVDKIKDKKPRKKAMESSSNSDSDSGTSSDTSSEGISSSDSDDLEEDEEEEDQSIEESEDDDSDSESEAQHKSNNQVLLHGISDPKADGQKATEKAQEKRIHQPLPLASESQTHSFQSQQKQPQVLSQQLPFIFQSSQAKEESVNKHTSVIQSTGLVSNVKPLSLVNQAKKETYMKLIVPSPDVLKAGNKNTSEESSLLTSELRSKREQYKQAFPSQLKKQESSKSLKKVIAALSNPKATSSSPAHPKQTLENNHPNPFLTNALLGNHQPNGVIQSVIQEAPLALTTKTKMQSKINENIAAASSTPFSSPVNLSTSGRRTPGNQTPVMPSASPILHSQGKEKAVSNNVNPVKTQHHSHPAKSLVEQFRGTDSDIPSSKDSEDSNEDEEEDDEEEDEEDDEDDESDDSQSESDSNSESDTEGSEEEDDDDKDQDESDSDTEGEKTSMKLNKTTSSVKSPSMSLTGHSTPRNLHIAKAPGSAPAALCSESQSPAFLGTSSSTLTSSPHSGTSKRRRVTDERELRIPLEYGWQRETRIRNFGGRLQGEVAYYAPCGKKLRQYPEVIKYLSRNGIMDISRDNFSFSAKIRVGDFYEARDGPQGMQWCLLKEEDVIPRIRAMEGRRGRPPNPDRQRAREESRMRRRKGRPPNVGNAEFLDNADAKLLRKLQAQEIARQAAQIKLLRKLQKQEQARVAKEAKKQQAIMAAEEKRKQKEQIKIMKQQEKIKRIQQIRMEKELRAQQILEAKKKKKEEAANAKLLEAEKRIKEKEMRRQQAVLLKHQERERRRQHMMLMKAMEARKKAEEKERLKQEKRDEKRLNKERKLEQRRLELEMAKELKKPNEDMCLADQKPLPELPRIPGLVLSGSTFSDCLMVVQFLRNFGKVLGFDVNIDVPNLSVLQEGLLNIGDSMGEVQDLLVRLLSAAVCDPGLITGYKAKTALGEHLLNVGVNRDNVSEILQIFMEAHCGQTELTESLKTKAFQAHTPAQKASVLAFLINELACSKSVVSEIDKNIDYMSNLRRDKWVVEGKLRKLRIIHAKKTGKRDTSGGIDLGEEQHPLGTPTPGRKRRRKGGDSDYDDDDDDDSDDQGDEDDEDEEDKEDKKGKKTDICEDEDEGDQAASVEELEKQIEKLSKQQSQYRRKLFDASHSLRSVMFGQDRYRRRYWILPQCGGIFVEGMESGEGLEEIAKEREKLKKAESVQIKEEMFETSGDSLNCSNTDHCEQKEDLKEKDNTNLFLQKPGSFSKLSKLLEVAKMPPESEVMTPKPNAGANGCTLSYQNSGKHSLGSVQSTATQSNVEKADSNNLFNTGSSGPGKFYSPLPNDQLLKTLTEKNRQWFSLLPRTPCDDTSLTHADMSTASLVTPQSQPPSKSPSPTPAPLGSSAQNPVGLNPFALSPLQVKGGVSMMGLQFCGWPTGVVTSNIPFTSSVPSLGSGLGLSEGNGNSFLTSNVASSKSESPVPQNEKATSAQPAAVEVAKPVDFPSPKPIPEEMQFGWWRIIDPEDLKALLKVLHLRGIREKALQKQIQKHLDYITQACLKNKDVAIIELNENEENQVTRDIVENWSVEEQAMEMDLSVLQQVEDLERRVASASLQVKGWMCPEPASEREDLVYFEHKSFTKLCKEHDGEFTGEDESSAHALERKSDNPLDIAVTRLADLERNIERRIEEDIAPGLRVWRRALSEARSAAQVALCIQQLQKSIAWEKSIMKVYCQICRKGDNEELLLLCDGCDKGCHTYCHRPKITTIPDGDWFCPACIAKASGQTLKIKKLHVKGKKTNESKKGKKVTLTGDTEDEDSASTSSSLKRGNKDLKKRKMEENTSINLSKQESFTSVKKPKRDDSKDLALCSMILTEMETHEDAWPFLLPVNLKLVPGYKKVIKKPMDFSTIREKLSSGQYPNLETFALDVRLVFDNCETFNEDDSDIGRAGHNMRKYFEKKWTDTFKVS
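Compounds, titrated to a top concentration of 110 uM, were incubated 30 min at room temperature with preformed BAZ2B/acetyl-K14 H3 peptide complex (50 nM each). Proximity signal was measured by AlphaScreen after 20 min with beads.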
JMJD2A Tudor inh = blocks the human JMJD2A Tudor domain | AlphaScreen JMJD2A-Tudor / H3K4me3 peptide binding | Potency, µM (doses to about 114 µM), for the others: at the top dose activity change, negative = inhibition, actives largely listed as inhibitors | O75164 | AID 504339 | hit rate 4.4% among 390,000; note: % is set by controls: 0 for no effect and ±100 for the full control effect; nearly all actives have a fitted effect of over 50% in size
GLS inh = blocks human kidney-isoform glutaminase activity; AID 624170; Potency, µM (highest dose often 45.5 µM), inactives show at the highest dose activity change, negative = inhibition, most hits filed as inhibitors; O94925; GLS enzymatic activity, qHTS titration; hit rate 0.21% among 410,000; note: % is set by controls: 0 for no effect and ±100 for the full control effect
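Assay buffer: 45 mM KH2PO4 pH 8.2, 0.02% Tween-20. hKGA acts on L-glutamine (1 mM solution added); product glutamate is reported by an oxidase/peroxidase Amplex Red coupling, with fluorescence taken at baseline and 30 min.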
Starred values were filed as active, the others as inactive; ? = inconclusive; / = not tested or not shown; [ ] = dose if it differs, or a comment. An excerpt weighted towards active compounds, which were near 10% of everything screened. Calls come from the whole dose curve; as a rule, active = well fitted curve in the direction sought with a large enough effect; inconclusive = small, poorly fitted or top-dose-only effect, or another doubt; inactive = no such curve, though single readings can be large; an effect the other way counts as inactive or inconclusive. Potency is the fitted concentration of half-maximal effect.

SMILES | HP1b chromo inh | G9a block | BAZ2B inh | JMJD2A Tudor inh | GLS inh
CCOC(=O)c1ccc2c(c1)nc(SCC(=O)c1cc3ccccc3o1)n2CC | 31.6% | 79.4µM* | -3.5% | -19.1% | 2.4%
O=[N+]([O-])c1ccc(N2CCN(c3ccc(F)cc3)CC2)cc1 | -5.0% | -1.8% | -7.8% | -16.1% | 6.3%
O=C1CC(N2CCN(c3ccccc3F)CC2)C(=O)N1c1ccc(F)cc1 (configuration not stated) | 38.9% | / | / | -17.7% | 8.9%
O=C(O)c1ccc(/C=N/Nc2cccc(C(F)(F)F)c2)cc1 | 4.7% | ? | ? | -23.1% | 14.1µM*
O=C(N1CCc2cc([S+](=O)([O-])N3CCN([S+](=O)([O-])c4c(F)cccc4F)CC3)ccc2C1)C(F)(F)F | / | / | / | -18.5% | /
CCCCCCN(C(=O)CCCCCN1C(=O)NC(c2ccc(-c3ccccc3)cc2)C(C(=O)OCc2ccccc2)=C1C)C(C(=O)NCCCC)c1ccc(O)c(C(=O)OC)c1 (configuration not stated) | / | -8.5%[12.7 µM] | 2.9% | / | /
COc1cccc2sc(NC(=O)c3ccc(S(=O)(=O)N4CCC(C)CC4)cc3)nc12 | 20.2%[57 µM] | 3.1%[59 µM] | ? | -12.0% | 12.4%
CC(C)=CCc1cc([C@@H]2COc3c(ccc4c3C=CC(C)(C)O4)C2)c(O)cc1O | -9.0% | / | / | ? | 15.4%
COc1ccc(NC(=S)NC2CCCCCC2)c(OC)c1 | ? | ? | ? | -29.6% | 19.9%
CCOC(=O)C1CCCCN1Cc1ccc(F)c(Br)c1 (configuration not stated) | ? | 22.4µM* | 11.9% | ? | -3.4%
CCOc1ccc(NC(=O)Cn2nnc(C(=O)NCCc3ccccc3)c2N)cc1 | 52.5% | -2.7%[59 µM] | / | -10.3% | -2.9%
COc1cc(C2Nc3c(F)cccc3C3C=CCC32)cc(Br)c1OC (configuration not stated) | 19.7% | / | ? | -10.5% | 6.3%
COc1ccccc1Nc1ncccc1[N+](=O)[O-] | ? | 8.91µM* | 31.6µM* | 44.7µM* | -0.6%
CCOc1ccc(S(=O)(=O)Nc2nc3ccccc3nc2Nc2ccc(N3CCOCC3)cc2)cc1 | ? | 10µM* | 28.2µM* | 50.1µM* | 12.2%
COc1ccccc1NC(=O)Cn1c(=O)n(CCc2ccccc2)c(=O)c2c3c(sc21)CN(C(C)=O)CC3 | 15.5% | -0.4%[59 µM] | -4.9% | -8.7% | 2.9%
O=C(CCc1nnc2ccc(NCc3ccco3)nn12)Nc1ccccn1 | 32.3% | ? | 50.1µM* | 11.3% | ?
C#CCOCCOCCOCCNc1nc(N2CCN(C(=O)[C@H](CCCCN)n3cc(CN)nn3)CC2)nc(N2CCN(C(=O)[C@H](CCCN=C(N)N)n3cc(C(N)[C@H](C)CC)nn3)CC2)n1 (some centres not stated) | 18.1% | / | / | 79.4µM* | -1.4%
CCOc1ccc(CN2CCC(Cc3ccccc3)CC2)cc1 | ? | 44.7µM* | ? | 25.1µM* | 12.7%
CS(=O)(=O)N(CC(=O)N1CCN(c2ccccc2)CC1)c1cccc(Br)c1 | 15.1% | 89.1µM* | -1.8% | -11.4% | -0.5%
COc1ccc(Nc2nc(-c3cc4cccc(OC)c4oc3=O)cs2)cc1 | 1.5% | 44.7µM* | ? | -31.0% | 7.4%
Cc1cc(-c2nnc(CCC(=O)NCc3ccc(OC(F)(F)F)cc3)o2)no1 | 38.6% | 16.6% | -10.0%[57.1 µM] | 10.9% | -1.4%
Cc1[nH]c2ccccc2c1CCNS(=O)(=O)c1ccc(S(N)(=O)=O)cc1 | 0.5% | 19.3% | -16.8% | ? | -9.2%
CCOc1ccc(C(Nc2cccnc2)c2cc(Cl)c3cccnc3c2O)cc1 (configuration not stated) | ? | / | 44.7µM* | 39.8µM* | -8.3%
COc1ccc(C2C3=C(NCCN=C3c3ccccc3)C(=O)N2c2ccccc2)c(OC)c1 (configuration not stated) | 36.2% | 11.9% | / | -3.5% | -7.7%
NC(=S)Nc1cnc2ccccc2c1 | 21.2% | 50.1µM* | 9.2% | -9.0% | 8.8%
SMILES | HP1b chromo inh | G9a block | BAZ2B inh | JMJD2A Tudor inh | GLS inh
Cc1csc(=O)n1CC(=O)OC(C)C(=O)Nc1ccc(N(C)C)cc1 (configuration not stated) | 43.5% | / | / | -29.2% | 32.2%
Cc1cc(SC#N)cc(C)c1NC(=O)CCl | 58.9% | ? | -2.9% | -7.1% | 1.1%
Oc1ccc(Cl)cc1CNc1cnc2ccccc2c1 | 30.6% | ? | -10.6% | -25.2% | 18.8%
O=c1c2cc(N3CCOCC3)ccc2[nH]c(=S)n1Cc1ccco1 | -50.9% | 7.08µM* | ? | 50.1µM* | -6.7%
COc1ccc(C(=O)NCc2ccc3c(c2)CCN3C(=O)c2ccncc2)cc1 | -7.6% | 1.1%[59 µM] | -3.9% | -20.7% | -13.9%
O=C(NNc1c(Cl)cccc1Cl)c1sccc1Cl | 72.5% | 12.6µM* | -14.2% | -8.7% | -19.3%
C=CCN1C(=O)/C(=c2\sc3nc(=O)c(Cc4ccccc4Cl)nn3c2=O)c2ccccc21 | ? | 11.2µM* | ? | 70.8µM* | 8.4%
CCN(c1ccccc1)S(=O)(=O)c1ccc(C(=O)NCc2ccco2)cc1 | 27.9% | / | / | -35.2% | 1.5%
Oc1ccc2ccccc2c1CN1CCCC1 | 8.0% | 6.31µM* | -20.1% | 1.7% | -29.2%
CCOC(=O)COc1cc(Br)c(C2NC(=O)NC(C)=C2C(C)=O)cc1OCC (configuration not stated) | 43.2% | 2.6%[12.7 µM] | 12.5% | 0.6% | 1.6%
CCOC(=O)N1CCC(NCCNC(=O)c2ccc(F)c(F)c2)CC1 | 34.2% | 3.1%[0.501 µM] | -0.5% | -0.7% | -6.8%
Cc1ccc(/C=C/C(=O)Nc2cc(S(N)(=O)=O)ccc2O)cc1 | ? | 8.91µM* | -31.0% | -23.5% | -3.7%
Nc1c(C(=O)NC2CCCC2)c2nc3ccccc3nc2n1/N=C/c1ccco1 | 15.5% | -6.2% | 4.1% | -6.0% | 3.3%
Cc1cccc(NC(=S)NNC(=O)COc2ccc(Cl)cc2Cl)c1 | 4.9% | 8.91µM* | -7.2% | -18.9% | 5.9%
CC[C@@H](C)[C@@H](C(=O)Nc1ccc(C)cc1)N1Cc2ccccc2C1=O | 29.0% | -1.1%[59 µM] | -21.2% | -7.1% | -3.9%
COc1cc(NC(=O)C2C3C=CC(C3)C2C(=O)O)c(OC)cc1Cl (configuration not stated) | 18.8% | 11.2µM* | 0.3% | -17.8% | 9.3%
O=C(Nc1cccc(F)c1)/C(=C\c1cccnc1)NC(=O)c1ccco1 | 33.4% | -2.3% | -9.0% | 2.0% | 1.7%
COc1ccc(O)c(C(=O)CC(=O)c2ccc(F)cc2)c1 | ? | 79.4µM* | ? | ? | 22.7%
CCS(=O)(=O)N1CCN(C(=O)c2ccccc2[N+](=O)[O-])CC1 | 43.2% | ? | -7.6% | -0.8%[11.4 µM] | 11.4%
COc1ccc(C(=O)NC(=S)N2CCOCC2)cc1[N+](=O)[O-] | 38.5% | 35.5µM* | -16.0% | -4.1% | 7.3%
COc1ccc(NC(=O)COC(=O)Cn2nnc3ccccc32)cc1 | 36.8% | 18.9% | -4.5% | -10.3% | 2.9%
COc1ccc(NC(=O)c2ccc(-c3ccc([N+](=O)[O-])cc3)o2)cc1OC | -16.7% | 79.4µM* | ? | ? | 6.4%
CCc1cc2c(=O)c(-c3nc4ccccc4n3C)coc2c(CN2CCCCC2C)c1O (configuration not stated) | 20.6% | 45.9% | 44.7µM* | -31.7% | 5.6%
CCc1cccc(NC(=O)CSc2n[nH]c(-c3ccccc3Cl)n2)c1 | 12.6%[57 µM] | 5.7%[59 µM] | 2.5% | -22.4% | -6.6%
